The supplement of paper PMC10849652
Targets with a hit are over-represented here; the source holds about 7,900 in all. About 0.6% of all pairs of compound and target were hits.

Experiments:
Test in all cases: log2 fold change, soluble protein after heating vs DMSO (PISA); higher = thermal stabilisation; K562 cells, 10 uM, 30 min; active = over 0.2 and 3.5 SD of the protein, either way, in both replicates (recomputed)
[1] = compound: CS(=O)(=O)c1ccc(-c2cnc(N)c(C(=O)Nc3ccccc3)n2)cc1
Method in brief: (§1)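 Thermal stability values are relative to control samples and come from duplicates. They are expressed as log2 fold changes. For measurement, K562 cells (2×10^6 cells/mL) received 10 μM compound for 30 min, and aliquots were heated for 3 min over 48°C-58°C, pooled, and extracted at 4°C in PBS with 0.5% NP-40. Soluble protein, the supernatant after 21,000xg for 90 min, was quantified by TMTpro 16plex LC-MS/MS with equalised channel sums.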

crizotinib = compound: C[C@@H](Oc1cc(-c2cnn(C3CCNCC3)c2)cnc1N)c1c(Cl)ccc(F)c1Cl [crizotinib]
Method in brief: as §1

[2] = compound: C[C@@H]1COCCN1C2=NC(=NC(=C2)C3(CC3)S(=O)(=O)C)C4=C5C=CNC5=CC=C4
Method in brief: as §1

[3] = compound: C[C@H](C1=CC=C(C=C1)C(=O)NC2=C3C=CNC3=NC=C2)N
Method in brief: as §1

duvelisib = compound: C[C@H](Nc1ncnc2nc[nH]c12)c1cc2cccc(Cl)c2c(=O)n1-c1ccccc1 [duvelisib]
Method in brief: as §1

gandotinib = compound: Cc1cc(Nc2cc(CN3CCOCC3)c3nc(C)c(Cc4ccc(Cl)cc4F)n3n2)n[nH]1 [gandotinib]
Method in brief: as §1

tozasertib = compound: Cc1cc(Nc2cc(N3CCN(C)CC3)nc(Sc3ccc(NC(=O)C4CC4)cc3)n2)n[nH]1 [tozasertib]
Method in brief: as §1

[4] = compound: Cc1cc(SCc2sc(-c3ccc(C(F)(F)F)cc3)nc2C)ccc1OCC(=O)O
Method in brief: as §1

doramapimod = compound: Cc1ccc(-n2nc(C(C)(C)C)cc2NC(=O)Nc2ccc(OCCN3CCOCC3)c3ccccc23)cc1 [doramapimod]
Method in brief: as §1

ispinesib = compound: Cc1ccc(C(=O)N(CCCN)[C@@H](c2nc3cc(Cl)ccc3c(=O)n2Cc2ccccc2)C(C)C)cc1 [ispinesib]
Method in brief: as §1

bafetinib = compound: Cc1ccc(NC(=O)c2ccc(CN3CC[C@H](N(C)C)C3)c(C(F)(F)F)c2)cc1Nc1nccc(-c2cncnc2)n1 [bafetinib]
Method in brief: as §1

[5] = compound: Cc1cccc(CC(=O)N2CCc3c2ccc(-c2cn(C)c4ncnc(N)c24)c3F)n1
Method in brief: as §1

nilotinib = compound: Cc1cn(-c2cc(NC(=O)c3ccc(C)c(Nc4nccc(-c5cccnc5)n4)c3)cc(C(F)(F)F)c2)cn1 [nilotinib]
Method in brief: as §1

[6] = compound: Cc1nc(Nc2n[nH]c3c2CN(C(=O)N[C@H](CN(C)C)c2ccccc2)C3(C)C)c2sccc2n1
Method in brief: as §1

dasatinib = compound: Cc1nc(Nc2ncc(C(=O)Nc3c(C)cccc3Cl)s2)cc(N2CCN(CCO)CC2)n1 [dasatinib]
Method in brief: as §1

[7] = compound: Cc1ncc(-c2ccnc(Nc3ccc(S(C)(=O)=O)cc3)n2)n1C(C)C
Method in brief: as §1

[8] = compound: Cn1cc(-c2ccc3c(c2)CCN3C(=O)Cc2cccc(C(F)(F)F)c2)c2c(N)ncnc21
Method in brief: as §1

[9] = compound: Cn1cc(-c2ccc3nnc(C(F)(F)c4ccc5ncccc5c4)n3n2)cn1
Method in brief: as §1

tipifarnib = compound: Cn1cncc1[C@@](N)(c1ccc(Cl)cc1)c1ccc2c(c1)c(-c1cccc(Cl)c1)cc(=O)n2C [tipifarnib]
Method in brief: as §1

mubritinib = compound: FC(F)(F)c1ccc(/C=C/c2nc(COc3ccc(CCCCn4ccnn4)cc3)co2)cc1 [mubritinib]
Method in brief: as §1

Measured: log2 fold change

EVC2 (UniProt Q86UK5)
UniProt Q86UK5, sequence (Q86UK5 whole entry, looked up): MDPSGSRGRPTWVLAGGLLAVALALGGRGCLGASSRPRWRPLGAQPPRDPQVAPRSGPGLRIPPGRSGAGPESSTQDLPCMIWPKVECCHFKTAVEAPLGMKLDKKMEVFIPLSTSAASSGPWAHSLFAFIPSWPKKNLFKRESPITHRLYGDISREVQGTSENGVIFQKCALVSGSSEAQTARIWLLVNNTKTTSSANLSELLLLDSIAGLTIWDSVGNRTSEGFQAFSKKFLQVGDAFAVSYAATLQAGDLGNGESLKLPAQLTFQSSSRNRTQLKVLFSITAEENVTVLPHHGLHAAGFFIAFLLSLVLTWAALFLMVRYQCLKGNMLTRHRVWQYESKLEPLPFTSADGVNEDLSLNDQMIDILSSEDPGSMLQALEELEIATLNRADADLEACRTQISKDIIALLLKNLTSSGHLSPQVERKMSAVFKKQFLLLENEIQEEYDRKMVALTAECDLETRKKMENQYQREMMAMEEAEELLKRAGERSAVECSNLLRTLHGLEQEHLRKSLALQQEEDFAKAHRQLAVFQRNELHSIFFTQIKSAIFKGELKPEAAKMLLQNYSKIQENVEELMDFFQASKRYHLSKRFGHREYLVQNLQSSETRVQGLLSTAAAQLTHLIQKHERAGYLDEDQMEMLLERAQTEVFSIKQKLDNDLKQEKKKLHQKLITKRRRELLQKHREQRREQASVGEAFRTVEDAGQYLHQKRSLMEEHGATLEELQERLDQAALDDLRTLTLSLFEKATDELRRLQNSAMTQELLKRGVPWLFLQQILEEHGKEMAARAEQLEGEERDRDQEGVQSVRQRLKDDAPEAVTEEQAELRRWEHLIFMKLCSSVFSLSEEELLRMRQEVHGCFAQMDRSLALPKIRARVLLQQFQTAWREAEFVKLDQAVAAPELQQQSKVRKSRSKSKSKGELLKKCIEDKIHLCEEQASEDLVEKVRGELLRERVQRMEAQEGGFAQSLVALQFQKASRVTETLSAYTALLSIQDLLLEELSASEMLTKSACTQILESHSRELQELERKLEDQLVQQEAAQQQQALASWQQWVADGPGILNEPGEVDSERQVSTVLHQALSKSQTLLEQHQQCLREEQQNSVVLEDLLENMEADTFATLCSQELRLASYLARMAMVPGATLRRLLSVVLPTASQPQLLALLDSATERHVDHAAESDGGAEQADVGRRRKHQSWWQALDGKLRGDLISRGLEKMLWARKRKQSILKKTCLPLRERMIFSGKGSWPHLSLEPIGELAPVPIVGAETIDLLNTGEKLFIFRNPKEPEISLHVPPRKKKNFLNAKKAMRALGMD
inactive: [1] 0.022 | crizotinib -0.061 | [2] -0.244 | [3] -0.209 | duvelisib -0.162 | gandotinib 0.071 | tozasertib 0.02 | [4] -0.052 | doramapimod 0 | ispinesib 0.065 | bafetinib -0.08 | [5] 0.023 | nilotinib -0.066 | [6] -0.092 | dasatinib -0.043 | [7] 0.131 | [8] -0.149 | [9] -0.148 | tipifarnib 0.162 | mubritinib -0.053

EFCAB14 (UniProt O75071)
UniProt O75071, sequence (O75071 whole entry, looked up): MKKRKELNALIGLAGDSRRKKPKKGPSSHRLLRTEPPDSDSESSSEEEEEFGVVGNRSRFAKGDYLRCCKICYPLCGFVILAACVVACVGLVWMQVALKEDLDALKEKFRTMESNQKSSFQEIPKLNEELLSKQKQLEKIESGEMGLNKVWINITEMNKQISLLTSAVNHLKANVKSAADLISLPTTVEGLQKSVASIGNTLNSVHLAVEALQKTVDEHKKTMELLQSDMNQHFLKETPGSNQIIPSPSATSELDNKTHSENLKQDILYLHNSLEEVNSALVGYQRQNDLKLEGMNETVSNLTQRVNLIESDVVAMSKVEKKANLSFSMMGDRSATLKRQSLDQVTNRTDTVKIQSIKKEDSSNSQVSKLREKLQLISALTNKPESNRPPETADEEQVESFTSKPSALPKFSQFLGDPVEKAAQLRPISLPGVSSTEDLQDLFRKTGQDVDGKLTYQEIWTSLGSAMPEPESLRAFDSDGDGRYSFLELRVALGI
active: crizotinib -0.301
inactive: [1] 0.045 | [2] 0.083 | [3] 0.041 | duvelisib 0.006 | gandotinib -0.009 | tozasertib -0.097 | [4] -0.006 | doramapimod -0.01 | ispinesib -0.004 | bafetinib -0.008 | [5] -0.056 | nilotinib 0.084 | [6] 0.011 | dasatinib 0.075 | [7] 0.003 | [8] -0.123 | [9] -0.048 | tipifarnib -0.062 | mubritinib 0.081

EEF1B2 (UniProt P24534)
UniProt P24534, sequence (P24534 whole entry, looked up): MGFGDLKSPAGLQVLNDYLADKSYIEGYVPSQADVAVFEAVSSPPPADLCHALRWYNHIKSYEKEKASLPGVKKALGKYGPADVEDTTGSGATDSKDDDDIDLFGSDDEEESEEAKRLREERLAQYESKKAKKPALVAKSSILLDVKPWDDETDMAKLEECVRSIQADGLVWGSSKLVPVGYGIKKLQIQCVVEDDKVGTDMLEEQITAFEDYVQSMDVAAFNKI
inactive: [1] 0.003 | crizotinib -0.018 | [2] -0.073 | [3] 0.092 | duvelisib 0.04 | gandotinib -0.043 | tozasertib 0.052 | [4] 0.013 | doramapimod -0.065 | ispinesib -0.024 | bafetinib 0.006 | [5] 0.025 | nilotinib -0.042 | [6] -0.03 | dasatinib 0.026 | [7] 0.043 | [8] -0.057 | [9] -0.054 | tipifarnib -0.109 | mubritinib 0.058

DMAC1 (UniProt Q96GE9)
UniProt Q96GE9, sequence (Q96GE9 whole entry, looked up): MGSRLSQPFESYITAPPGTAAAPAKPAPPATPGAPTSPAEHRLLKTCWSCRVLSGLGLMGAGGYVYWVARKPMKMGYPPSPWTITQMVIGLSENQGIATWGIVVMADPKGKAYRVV
inactive: [1] 0.023 | crizotinib 0.034 | [2] 0.037 | [3] 0.005 | duvelisib 0.166 | gandotinib -0.087 | tozasertib -0.153 | [4] -0.22 | doramapimod 0.066 | ispinesib -0.108 | bafetinib -0.138 | [5] -0.047 | nilotinib -0.083 | [6] 0.067 | dasatinib 0.118 | [7] -0.007 | [8] -0.014 | [9] 0.095 | tipifarnib -0.156 | mubritinib 0.085

ETNK1 (UniProt Q9HBU6)
UniProt Q9HBU6, sequence (Q9HBU6 whole entry, looked up): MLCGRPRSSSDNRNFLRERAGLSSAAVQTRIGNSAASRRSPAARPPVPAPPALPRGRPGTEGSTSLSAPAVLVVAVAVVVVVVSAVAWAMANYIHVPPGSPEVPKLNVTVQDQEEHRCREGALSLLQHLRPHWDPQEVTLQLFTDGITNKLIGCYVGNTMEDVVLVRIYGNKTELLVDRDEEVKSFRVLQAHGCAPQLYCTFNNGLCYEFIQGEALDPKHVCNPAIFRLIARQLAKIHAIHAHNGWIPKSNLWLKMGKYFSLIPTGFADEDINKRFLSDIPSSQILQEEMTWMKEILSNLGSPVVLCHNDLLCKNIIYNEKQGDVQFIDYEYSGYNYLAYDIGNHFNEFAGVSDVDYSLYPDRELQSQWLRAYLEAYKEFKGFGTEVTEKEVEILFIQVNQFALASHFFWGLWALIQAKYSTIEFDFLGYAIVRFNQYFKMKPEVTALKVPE
inactive: [1] -0.006 | crizotinib -0.022 | [2] 0.088 | [3] -0.032 | duvelisib 0.075 | gandotinib -0.057 | tozasertib 0.021 | [4] 0.118 | doramapimod 0.001 | ispinesib 0.059 | bafetinib -0.042 | [5] 0.037 | nilotinib -0.043 | [6] 0.08 | dasatinib -0.07 | [7] 0.06 | [8] 0.026 | [9] 0.008 | tipifarnib -0.183 | mubritinib 0.036

DDOST (UniProt P39656)
UniProt P39656, sequence (P39656 whole entry, looked up): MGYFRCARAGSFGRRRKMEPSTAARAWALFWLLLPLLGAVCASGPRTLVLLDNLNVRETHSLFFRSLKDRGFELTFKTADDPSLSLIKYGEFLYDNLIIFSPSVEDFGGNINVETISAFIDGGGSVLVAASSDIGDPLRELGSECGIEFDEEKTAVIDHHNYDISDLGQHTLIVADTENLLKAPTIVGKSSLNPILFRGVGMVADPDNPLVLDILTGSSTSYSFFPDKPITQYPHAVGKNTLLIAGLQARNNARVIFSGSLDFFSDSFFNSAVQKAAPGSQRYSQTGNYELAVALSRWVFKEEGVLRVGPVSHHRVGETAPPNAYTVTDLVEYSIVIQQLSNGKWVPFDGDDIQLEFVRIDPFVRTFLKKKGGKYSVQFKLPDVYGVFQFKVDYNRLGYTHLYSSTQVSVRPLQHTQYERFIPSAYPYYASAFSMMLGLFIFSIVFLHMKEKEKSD
inactive: [1] 0.014 | crizotinib -0.051 | [2] -0.065 | [3] -0.055 | duvelisib -0.074 | gandotinib 0.02 | tozasertib 0.022 | [4] -0.016 | doramapimod 0.005 | ispinesib 0.13 | bafetinib -0.035 | [5] -0.001 | nilotinib -0.005 | [6] 0.033 | dasatinib 0.016 | [7] -0.039 | [8] -0.04 | [9] 0 | tipifarnib 0.047 | mubritinib -0.022

CUEDC2 (UniProt Q9H467)
UniProt Q9H467, sequence (Q9H467 whole entry, looked up): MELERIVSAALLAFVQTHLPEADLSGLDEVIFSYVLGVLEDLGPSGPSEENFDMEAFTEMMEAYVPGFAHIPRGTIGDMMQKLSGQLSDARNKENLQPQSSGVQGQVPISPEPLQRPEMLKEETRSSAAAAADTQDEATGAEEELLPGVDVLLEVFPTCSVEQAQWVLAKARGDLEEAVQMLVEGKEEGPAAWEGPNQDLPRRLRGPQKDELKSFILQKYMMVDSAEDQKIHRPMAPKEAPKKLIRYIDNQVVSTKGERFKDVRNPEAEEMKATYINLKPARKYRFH
inactive: [1] 0.028 | crizotinib -0.029 | [2] 0.026 | [3] -0.113 | duvelisib 0.048 | gandotinib -0.017 | tozasertib 0.109 | [4] 0.012 | doramapimod -0.087 | ispinesib 0.024 | bafetinib -0.072 | [5] 0.003 | nilotinib -0.006 | [6] -0.045 | dasatinib 0.049 | [7] -0.055 | [8] 0.02 | [9] -0.009 | tipifarnib 0.028 | mubritinib 0.042

DFFB (UniProt O76075)
UniProt O76075, sequence (O76075 whole entry, looked up): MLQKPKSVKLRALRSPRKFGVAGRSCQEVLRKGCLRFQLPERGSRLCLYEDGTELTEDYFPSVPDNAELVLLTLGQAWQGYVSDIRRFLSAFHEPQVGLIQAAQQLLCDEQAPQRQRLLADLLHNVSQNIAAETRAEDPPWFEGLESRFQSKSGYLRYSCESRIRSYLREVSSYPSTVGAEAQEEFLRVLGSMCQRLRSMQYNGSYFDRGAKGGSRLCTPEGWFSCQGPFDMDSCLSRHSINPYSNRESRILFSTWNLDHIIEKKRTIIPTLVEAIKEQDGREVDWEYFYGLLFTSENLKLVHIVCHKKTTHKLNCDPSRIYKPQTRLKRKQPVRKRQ
inactive: [1] 0.018 | crizotinib 0.072 | [2] 0.012 | [3] 0.106 | duvelisib 0.037 | gandotinib -0.017 | tozasertib -0.123 | [4] -0.012 | doramapimod -0.021 | ispinesib -0.006 | bafetinib 0.042 | [5] -0.032 | nilotinib -0.047 | [6] -0.156 | dasatinib -0.057 | [7] 0.056 | [8] -0.053 | [9] 0.002 | tipifarnib -0.072 | mubritinib 0.019

FAF2 (UniProt Q96CS3)
UniProt Q96CS3, sequence (Q96CS3 whole entry, looked up): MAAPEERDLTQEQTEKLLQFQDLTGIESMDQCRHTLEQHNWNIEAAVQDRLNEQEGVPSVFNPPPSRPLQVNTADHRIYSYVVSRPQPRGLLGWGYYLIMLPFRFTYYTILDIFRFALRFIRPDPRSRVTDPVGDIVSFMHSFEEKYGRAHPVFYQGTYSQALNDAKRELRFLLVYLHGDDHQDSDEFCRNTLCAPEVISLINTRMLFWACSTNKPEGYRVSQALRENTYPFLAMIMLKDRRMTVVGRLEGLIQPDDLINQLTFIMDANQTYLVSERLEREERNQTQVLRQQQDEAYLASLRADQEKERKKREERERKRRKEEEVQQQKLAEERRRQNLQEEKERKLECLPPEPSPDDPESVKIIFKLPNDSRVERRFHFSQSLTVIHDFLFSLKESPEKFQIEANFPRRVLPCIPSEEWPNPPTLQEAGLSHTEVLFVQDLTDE
inactive: [1] 0.049 | crizotinib -0.056 | [2] 0.042 | [3] 0.049 | duvelisib 0.031 | gandotinib 0.022 | tozasertib 0.016 | [4] 0.059 | doramapimod 0.023 | ispinesib -0.011 | bafetinib -0.058 | [5] -0.022 | nilotinib -0.042 | [6] -0.049 | dasatinib -0.075 | [7] 0 | [8] 0.017 | [9] -0.04 | tipifarnib -0.021 | mubritinib -0.011

EEA1 (UniProt Q15075)
active: ispinesib -0.22
inactive: [1] -0.007 | crizotinib -0.007 | [2] -0.014 | [3] -0.046 | duvelisib 0.006 | gandotinib 0.02 | tozasertib -0.012 | [4] -0.04 | doramapimod 0.002 | bafetinib -0.043 | [5] -0.021 | nilotinib 0.013 | [6] 0 | dasatinib 0.061 | [7] 0.004 | [8] -0.015 | [9] 0.028 | tipifarnib 0.007 | mubritinib 0.041

CUX1 isoform 2 (UniProt Q13948)
UniProt Q13948, sequence (Q13948 whole entry, looked up): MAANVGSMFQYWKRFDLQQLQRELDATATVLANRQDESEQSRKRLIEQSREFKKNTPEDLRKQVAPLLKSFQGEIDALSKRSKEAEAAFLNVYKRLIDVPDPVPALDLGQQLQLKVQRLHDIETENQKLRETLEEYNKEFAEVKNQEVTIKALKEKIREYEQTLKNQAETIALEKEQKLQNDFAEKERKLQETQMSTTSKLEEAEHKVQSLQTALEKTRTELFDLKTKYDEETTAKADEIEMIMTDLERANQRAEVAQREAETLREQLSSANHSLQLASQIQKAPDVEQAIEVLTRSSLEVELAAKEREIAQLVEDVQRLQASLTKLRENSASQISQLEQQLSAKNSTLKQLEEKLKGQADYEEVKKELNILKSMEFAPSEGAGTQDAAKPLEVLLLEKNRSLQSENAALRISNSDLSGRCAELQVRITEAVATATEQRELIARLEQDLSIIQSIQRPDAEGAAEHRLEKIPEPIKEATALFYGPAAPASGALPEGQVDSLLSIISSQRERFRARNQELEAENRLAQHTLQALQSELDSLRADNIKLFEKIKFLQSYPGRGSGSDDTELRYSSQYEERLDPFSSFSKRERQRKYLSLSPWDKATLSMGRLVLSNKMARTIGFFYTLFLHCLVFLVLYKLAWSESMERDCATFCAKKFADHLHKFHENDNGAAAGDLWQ
inactive: [1] -0.217 | crizotinib -0.063 | [2] 0.029 | [3] -0.063 | duvelisib 0.029 | gandotinib -0.046 | tozasertib -0.029 | [4] 0.002 | doramapimod -0.015 | ispinesib -0.008 | bafetinib 0.051 | [5] 0.042 | nilotinib -0.001 | [6] -0.029 | dasatinib -0.084 | [7] 0.078 | [8] 0.072 | [9] 0.063 | tipifarnib 0.062 | mubritinib 0.007

EEF1D isoform 2 (UniProt P29692)
inactive: [1] 0.043 | crizotinib 0.004 | [2] -0.028 | [3] 0.066 | duvelisib -0.011 | gandotinib -0.057 | tozasertib 0.038 | [4] 0.04 | doramapimod 0.026 | ispinesib -0.055 | bafetinib 0.025 | [5] -0.011 | nilotinib -0.066 | [6] -0.01 | dasatinib -0.051 | [7] 0 | [8] -0.007 | [9] -0.044 | tipifarnib -0.103 | mubritinib 0.081
